From PubChem BioAssay
Only some compounds are listed: those with a hit (about 21% of all), similar ones and a draw of the others.
Shiga toxin inh: blocks Shiga toxin action in Vero cells | Vero cells, Shiga toxin protein synthesis inhibition reporter | inhibition, % at 38.7 µM | 9.2% of 290,000 active; in the data active = inhibition mostly above about 28%, no sharp cut-off; inactive = mostly below about 43%; also: 0% is about no effect
NS1 inh: influenza NS1 inhibition | Potency, µM (doses to about 46.1 µM), without a hit: top-dose activity, positive = more growth | 0.4% of 270,000 active; calls by dose curve; also: potency is read from the fitted curve at half-maximal effect; actives are rising curves; nearly all actives have a fitted effect of over 50% in size
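S. cerevisiae expressing influenza A NS1, grown in glucose, washed, then diluted 1:100 into pH 6.0 -URA galactose medium with 23 nl compound. Growth recovery read as OD600; NS1-free strain serves as control.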
SARS PLP yeast: blocks SARS-CoV papain-like protease in a yeast assay; AID 485353; S. cerevisiae expressing SARS-CoV PLpro, growth rescue; Potency, µM (doses to about 32.9 µM), for the others: at the highest dose activity, positive = growth rescue, most hits filed as activators; 0.19% of 330,000 active; calls by dose curve; also: potency is read from the fitted curve at half-maximal effect; 0% is about no effect; nearly all actives have a fitted effect of over 55% in size
Pf growth 48h: inhibits P. falciparum growth in the first generation, 48 h; P. falciparum luciferase growth in erythrocytes, 48 h; Potency, µM (doses to about 28.7 µM), for the others: at the top dose activity change, negative = inhibition, usual class: inhibitors; 5.9% of 310,000 active; AID 504832; also: potency is read from the fitted curve at half-maximal effect; % is scaled to controls: 0 for no effect and ±100 for the full control effect
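First compound was added to culture medium, then infected red cells at 0.1% parasitemia and 2% hematocrit (final). After incubation at 37 C under 5% CO2, luciferase detection reagent was dispensed and light output recorded.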
CHX counter: counter-screen for Shiga toxin inhibitors: cycloheximide protein synthesis inhibition; cell reporter, cycloheximide protein synthesis inhibition counterscreen; max response, %; 12% of 300,000 active; in the data active = max response mostly above about 13%, no sharp cut-off; inactive = mostly below about 14%; also: read at 38.3 µM for the half of the compounds with a filed dose; 0% is about no effect
Pf growth 96h: P. falciparum growth inhibition at 96 hour, primary screen for plastid delayed-death inhibitors. P. falciparum luciferase reporter growth, 96 h. Potency, µM (series often up to 28.7 µM), inactives show at the highest dose activity change, negative = inhibition, most hits filed as inhibitors. 6.9% of 320,000 active; also: potency is read from the fitted curve at half-maximal effect; % is scaled to controls: 0 for no effect and ±100 for the full control effect
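P. falciparum expressing integrated firefly luciferase grown in erythrocytes (2% hematocrit, 0.05% parasitemia final) with compounds for 96 hours at 37 C, 5% CO2. Growth inhibition read as loss of luminescence after adding luciferase detection reagent.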
The depositor's hits bear a star; i = inactive; ? = inconclusive; · = no result given. Unless noted, calls follow the shape of the dose curve; as a rule, active = well fitted inhibition curve with a large enough effect; inconclusive = small, poorly fitted or top-dose-only effect, or another doubt; inactive = no such curve, though single readings can be large or run the other way.

SMILES	Shiga toxin inh	NS1 inh	SARS PLP yeast	Pf growth 48h	CHX counter	Pf growth 96h
CNc1ccc(/C=C/C(=O)c2ccc3c(c2)OCCO3)cc1[N+](=O)[O-]	15.4	-25.5%	-33.8%	28.9%	-1.1	18.6%
CCc1cccc(NC(=O)CCCn2nc(C)c3c(C)n(-c4ccccc4)nc3c2=O)c1	-3.3	-5.4%	2.5%	1.2%	-3.1	?
Cc1ccc(Sc2ccc(NC(=O)CCl)cc2)c(C)c1	-0.2	·	-16.9%	8.28µM*	-3.5	?
CCN1CCN(c2oc(/C=C/c3ccccc3)nc2C#N)CC1	38.2	-2.3%	-0.2%	-2.1%	42.1*	6.3%
CS(=O)(=O)N1CCCC(C(=O)NCCCN2CCOCC2)C1 (stereo not drawn)	-1.1	-1.6%	3.0%	6.0%	3.0	?
Cc1ccc(NC(=O)c2ccc3nc[nH]c3c2)cc1C	74.1*	2.5%	8.9%	119.9%	45.5*	84.2%
CCN(CC1CCCN(CCc2cccc(F)c2)C1)C(=O)c1cc(C)oc1C (stereo not drawn)	10.2	12.8%	1.5%	?	-6.6	5.22µM*
COc1cc(C(CCN2CCOCC2)c2c(OC)cc(OC)c3c(-c4ccccc4)cc(=O)oc23)cc(OC)c1OC (stereo not drawn)	i	·	3.4%	·	-3.1	·
COc1ccc(C[C@H]2CN3C(=NC[C@@H]3Cc3ccc(O)cc3)N2C[C@H](C)NC(=O)CCC2CCCCC2)cc1	-3.8	3.1%	0.0%	2.08µM*	-7.4	0.928µM*
O=C(CCCc1ccccc1)Nc1ccccc1[N+](=O)[O-]	27.4*	-14.9%	1.7%	67.5%	37.1*	4.4%
O=C(c1cc(-c2ccco2)nc2ccccc12)N1CCCC(C(F)(F)F)C1 (stereo not drawn)	·	·	-5.0%	?	·	?
COc1ccc2c(c1)C(C)=CC(C)(C)N2C(=O)C(C)N1C(=O)c2ccccc2C1=O (stereo not drawn)	-3.9	-38.4%	-33.4%	-9.7%	-2.0	·
CCCCC(=O)Nc1nc2c(s1)COc1ccccc1-2	42.5*	14.9%	-9.0%	41.8%	37.7*	1.1%
COc1ccc(SCC(=O)Nc2ccc(N3CCN(C)CC3)c(F)c2)cc1	19.3	5.5%	-1.0%	?	5.2	-16.7%
Clc1ccc(CSc2nnc3ccccn23)c(Cl)c1	40.5*	-2.6%	-21.5%	36.9%	60.2*	47.4%
Cc1ccc(CNC(=O)C2CC(=O)N(C3CCCC3)C2)cc1 (stereo not drawn)	·	·	-3.3%	-1.6%	·	31.8%
Cc1ccc(N(C)S(=O)(=O)c2cccc(C(=O)NNC(=O)c3ccncc3)c2)cc1	·	·	0.0%	-25.2%	·	?
Clc1ccc(COn2c(-c3ccc(Cl)cc3)nc3ccccc32)cc1	-5.0	-13.1%	-23.0%	?	-1.4	?
O=C(CSc1ccccc1F)NC(=O)NCc1ccco1	-3.3	1.7%	-0.3%	-10.5%	4.1	32.5%
Cc1ccc(NC(=O)CSc2nnc(C(F)(F)F)n2C)cc1[N+](=O)[O-]	-6.6	-0.6%	-5.7%	16.5%	-1.9	-10.5%
O=S(=O)(c1ccccc1Cl)N1CCC(O)(c2ccc3c(c2)OCO3)CC1	17.3	-37.4%	13.6%	6.2%	3.2	2.94µM*
Cn1c(CN2CCCCC2)nc2cc(NC(=O)c3cccc(Br)c3)ccc21	19.1	1.1%	2.8%	·	15.1	4.65µM*
C=CCN1C(=O)c2ccc(C(=O)N(C)CC(=O)Nc3ccc(Br)cc3C)cc2C1=O	·	·	-0.2%	0.4%	·	10.2%
Cc1c(O)ccc(-c2[nH]ncc2-c2nc3ccccc3s2)c1O	-14.7	-6.5%	?	-13.4%	1.7	·
COc1ccc2cc(C(=O)C3CCCN(C(=O)c4cnn(C(C)C)c4)C3)ccc2c1 (stereo not drawn)	-2.4	-3.2%	4.1%	25.2%	11.1	?
COc1ccc(C2NC(=S)NC(C)=C2C(=O)Nc2ccccn2)cc1 (stereo not drawn)	34.1*	3.6%	0.1%	23.1%	36.3*	-20.6%
CCC(=O)n1nc(-c2cccnc2)nc1NCc1ccccc1	9.0	·	-1.0%	2.0%	1.9	203.5%
C/C(=N\NC(=O)c1ccc(O)cc1)c1cccc(NC(=O)c2ccccc2C)c1	28.1*	-1.9%	-2.9%	33.3%	25.3*	?
Cn1c(-c2ccc(=O)[nH]c2)nc2ccccc21	12.3	8.6%	0.1%	?	15.3	?
O=C(Nc1ccc(Br)cc1)c1cc(Br)cc(Br)c1O	93.0*	·	·	?	41.8*	-11.9%
